Compound activity as filed in PubChem BioAssay.
The list is not random: actives were taken first. Their share in the collection is about 2.7%.
CendR NRP1 mod – modulators of CendR peptide binding to human neuropilin-1 | AID 602438 | O14786 | inhibition, % at 25 µM | hit rate 0.85% among 360,000 | FAM-RPARPAR peptide binding to NRP-1, fluorescence polarization;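 active = inhibition or corrected inhibition above about 18%, plus a signal ratio from 0.5 to 1.5, limit read from the data, passing the limit was not always enough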
F508del corr – correctors of CFTR F508del function in bronchial epithelial cells. CFBE cells, YFP halide quenching; stimulated with forskolin plus potentiator P3; % fluorescence drop versus neutral controls. activity (quench increase), % at 7.58 µM. hit rate 0.36% among 350,000. AID 720511;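 active = mean added fluorescence quench of at least 8% versus neutral control, with both replicates also reaching 8%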;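 note: cells transiently co-express mutant CFTR-F508del with the halide-sensitive YFP; corrector assay measuring rescue of mutant channel to the surface after 24 h compound exposure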
SKN-1 block – blocks SKN-1 activity in C. elegans | C. elegans VP596 Pgst-4::GFP/RFP ratio, acrylamide-induced, 24 h | inhibition, % at 21.8 µM | hit rate 0.49% among 360,000 | AID 624304;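 active = interference check ratio from 0.5 to 1.5 plus GFP to RFP signal ratio inhibition reaching or exceeding a fixed threshold, cut at about 30% in these data, passing the limit was not always enough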
ATG4B inh – blocks human ATG4B protease cleavage of LC3 substrate. Q9Y4P1. AID 504462. inhibition, % at 8.33 µM. ATG4B cleavage of LC3-PLA2, NBD-HPC fluorescence, 1 h. hit rate 0.51% among 340,000; in the data active = inhibition above about 40%
MPTP block – inhibitors of mitochondrial permeability transition pore; isolated mouse mitochondria, Ca2+ swelling absorbance, 30 min; inhibition, % at 10 µM; hit rate 1.4% among 360,000; AID 602449;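 active = inhibition of 50% or more, scaled per plate between neutral and stimulator controls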;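 note: 0% = DMSO wells given calcium and 100% = 1 mM EGTA wells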
* hit, by the source's call; ! = a repeat was not active.

What do the screens show for `C[C@@H]1CN([C@@H](C)CO)C(=O)Cc2cc(NC(=O)C3CC3)ccc2O[C@H]1CN(C)Cc1ccc2c(c1)OCO2`?
F508del corr: 3

Results for Cc1noc(C)c1NC(=O)Nc1ccc2c(c1)C(=O)N([C@H](C)CO)C[C@H](C)[C@H](CN(C)C(=O)NC(C)C)OCCCC[C@@H](C)O2 ?
F508del corr: 2

How did CN(C)c1ccc(N=Nc2cccc(F)c2)cc1 do in these assays?
CendR NRP1 mod: 6; F508del corr: 0; SKN-1 block: 34*; ATG4B inh: 2; MPTP block: 0

Results for Cc1cccc(NC(=O)Nc2ccc(S(N)(=O)=O)cc2)c1 ?
CendR NRP1 mod: 8; F508del corr: 1; SKN-1 block: -7; ATG4B inh: -11; MPTP block: -1

How did Cc1c(N=C/C=C2/N(C)c3ccccc3C2(C)C)c(=O)n(-c2ccccc2)n1C do in these assays?
CendR NRP1 mod: -4; F508del corr: 0; SKN-1 block: 39*!; ATG4B inh: -7; MPTP block: -1

Results for COc1ccc(-c2noc(CN(C(=O)c3ccc4c(c3)OCO4)C(C)C)n2)cc1 ?
CendR NRP1 mod: 28*; F508del corr: 0; SKN-1 block: -7; ATG4B inh: -1; MPTP block: 0

How did COC(=O)C[C@@H]1C[C@@H]2c3cc(NC(=O)Nc4ccc(F)cc4)ccc3O[C@@H]2[C@@H](CO)O1 do in these assays?
F508del corr: -3

Results for C[C@@]12C(=O)N(Cc3ccc(-c4ccccc4)cc3)CC(=O)N1[C@H](/C=C/c1ccccc1)[C@@H]1C(=O)N(c3ccccc3)C(=O)[C@@H]12 ?
CendR NRP1 mod: -4; F508del corr: 2; SKN-1 block: 39*; ATG4B inh: -12; MPTP block: 0

What do the screens show for `Cc1cc(C(=O)N/N=C/c2ccc(-c3cccc(Br)c3)o2)n[nH]1`?
CendR NRP1 mod: -23; F508del corr: -1; SKN-1 block: 18; ATG4B inh: -2; MPTP block: 4

What do the screens show for `C[C@H](CO)N1C[C@H](C)[C@H](CN(C)C(=O)Nc2ccc(F)cc2)OCCCC[C@H](C)Oc2ccc(NS(=O)(=O)c3ccc(F)cc3)cc2C1=O`?
F508del corr: -1

How did Cc1ccc(C(=O)N2CCC[C@@H]2C(=O)N2CCC[C@@H]2C(=O)NCc2ccccc2)cc1 do in these assays?
F508del corr: -1

How did COc1ccc(NC(=O)c2ccc3c(c2)OCO3)cc1Cl do in these assays?
CendR NRP1 mod: 8; SKN-1 block: 41*; ATG4B inh: -8; MPTP block: 3

How did CCN1C(=NCCc2ccccn2)N[C@@H](c2cccc(F)c2)C(C(=O)OC)=C1C do in these assays?
CendR NRP1 mod: -3; F508del corr: -1; SKN-1 block: 8; ATG4B inh: -2; MPTP block: 1

Results for O=C(CCCC(=O)NCC1CCCO1)NCC1CCCO1 (stereo not drawn) ?
CendR NRP1 mod: 26*; SKN-1 block: 15; ATG4B inh: 1; MPTP block: -4

What do the screens show for `CN(C)c1ccc(CC(=O)N2CCCC(c3cc(C(=O)Nc4ccc5c(c4)OCO5)no3)C2)cc1` (stereo not drawn)?
CendR NRP1 mod: 33*; F508del corr: -3; SKN-1 block: 20; MPTP block: 0

How did CC1=Nc2cc(C(=O)NCC3CCCO3)ccc2Sc2ccc(Br)cc21 (stereo not drawn) do in these assays?
CendR NRP1 mod: 3; F508del corr: 13*; SKN-1 block: -5; ATG4B inh: 9; MPTP block: 3

How did CC(C)(C)OC(=O)NCc1ccc(CNC(=O)c2nc[nH]c2C(=O)N2CCN(C(=O)OC(C)(C)C)CC2)cc1 do in these assays?
CendR NRP1 mod: 27*; F508del corr: -1; SKN-1 block: 8; ATG4B inh: -18; MPTP block: 2

Results for CCOc1ccccc1C(=O)Nc1ccc(-n2nncc2C(C)(C)C)cc1 ?
CendR NRP1 mod: 0; SKN-1 block: 35*; ATG4B inh: 1; MPTP block: 5

What do the screens show for `Cc1ccc(C)c(N2C(=O)c3ccc(C(=O)Nc4ccccn4)cc3C2=O)c1`?
CendR NRP1 mod: 22*; F508del corr: 3; SKN-1 block: -4; MPTP block: 0

Results for COc1ccccc1N=Nc1nc(-c2ccccc2)c(-c2ccccc2)[nH]1 ?
CendR NRP1 mod: -3; SKN-1 block: 36*; ATG4B inh: -7; MPTP block: 23

Results for CN(C)C(=O)c1ccc(-c2ccc([C@H]3[C@@H](CO)N4CCCCN(C(=O)C5CCCC5)C[C@@H]34)cc2)cc1 ?
F508del corr: -3

What do the screens show for `C[C@@H]1CN([C@H](C)CO)C(=O)c2cc(NS(=O)(=O)c3ccc(F)cc3)ccc2O[C@@H]1CN(C)S(=O)(=O)c1ccc(Cl)cc1`?
F508del corr: 2

What do the screens show for `CC1(C(=O)NCc2cccc3ccccc23)CCN1Cc1ccc2ccccc2c1` (stereo not drawn)?
CendR NRP1 mod: -1; F508del corr: -1; SKN-1 block: 2; MPTP block: 0

Results for CCOC(=O)c1cnc(-n2nc(C)cc2C)nc1Nc1ccc(OC)cc1 ?
CendR NRP1 mod: 30*; SKN-1 block: 3; ATG4B inh: -6; MPTP block: 0

What do the screens show for `COC(=O)c1cc(Br)ccc1NC(=O)Nc1ccccc1`?
CendR NRP1 mod: 10; F508del corr: 1; SKN-1 block: 2; ATG4B inh: -6; MPTP block: 0

What do the screens show for `CC1(Cc2cc(Cl)ccc2C(F)(F)F)C(=O)Nc2ccc(-c3ccc(F)c(Cl)c3)cc21` (stereo not drawn)?
CendR NRP1 mod: -6; F508del corr: -6; SKN-1 block: 17; MPTP block: 0

What do the screens show for `Cc1cc2ccccc2n1CCNC(=O)c1cccs1`?
CendR NRP1 mod: -2; F508del corr: -1; SKN-1 block: 46*; ATG4B inh: -2; MPTP block: 0

Results for CN(C)c1ccc2nc3ccc(=O)cc-3sc2c1 ?
CendR NRP1 mod: -9; F508del corr: 0; SKN-1 block: 86; MPTP block: 5

Results for COc1ccccc1CNc1nc(NCc2ccc(C(C)C)cc2)c2sccc2n1 ?
CendR NRP1 mod: 6; F508del corr: 0; SKN-1 block: 19; MPTP block: 49

What do the screens show for `CCOC(=O)c1c(-c2cccs2)csc1NC(=O)CN1CC(C)OC(C)C1` (stereo not drawn)?
CendR NRP1 mod: -12; SKN-1 block: 37*; ATG4B inh: -10; MPTP block: -2

How did CCCC(=O)N1CCC2(CC1)CN(C(=O)C1CCOCC1)[C@H](CO)c1[nH]c3cc(OC)ccc3c12 do in these assays?
F508del corr: 1

How did Cc1noc(C)c1NC(=O)N(C)C[C@@H]1Oc2ncc(C#CCN(C)C)cc2C(=O)N([C@H](C)CO)C[C@H]1C do in these assays?
F508del corr: 3

What do the screens show for `COc1cccc(-c2nnc(Nc3nc4c(F)cccc4s3)o2)c1`?
CendR NRP1 mod: 33*; SKN-1 block: 6; ATG4B inh: 0; MPTP block: 49
